# The entries come from a sample that favours hits as a whole.
# Pf apPOL inh – Pf-apPOL DNA polymerase inhibition; Recombinant Pf-apPOL, molecular beacon fluorescence, 1.5 h; hit rate 0.25% among 210,000; inhibition, % at 10 µM
# mHTT CaM bind – mHTT-calmodulin interaction abrogation; P42858; inhibition, % at 15 µM; AlphaScreen His-mHTT/GST-CaM binding, luminescence; hit rate 3.6% among 190,000;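 note: 0% = both proteins with DMSO and 100% = one protein alone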
# Active calls of the source: *; i = inactive; . = no result shown. Cut-off read from the data, not from the text of the source: active = inhibition above about 50%; inactive = the rest.
SMILES,Pf apPOL inh,mHTT CaM bind
CCC(=O)Nc1cccc(-c2noc(C3CCCN(C(=O)COc4cccc(C)c4)C3)n2)c1 (centres undefined),-1,79*
CCC(C(=O)O)N1C(=O)C(=Cc2cc(OC)c(OC)c(OC)c2)SC1=S (centres undefined),2,19
Fc1ccc(CN2CCN(c3ncccn3)CC2)c(F)c1,-4,-6
Cn1c(=O)n(Cc2ccccc2Cl)c2ccccc21,-2,3
CCOC(=O)CCCN1C(=O)C(=Cc2ccc3c(c2)OCO3)SC1=S,-6,14
CN1CCN(c2ccc(-c3cccc(NC(=O)c4cccs4)c3)nn2)CC1,2,-10
N#Cc1ccc(CNC(=S)Nc2ccc(Cl)c(Cl)c2)cc1,61*,.
CNC(=S)NNC(=O)Cn1ccc(C(F)(F)F)cc1=O,-14,.
c1cc2c(cc1CNc1ccc3cn[nH]c3c1)OCO2,-6,64*
O=C1/C(=C/c2ccc(Br)o2)CC/C1=C\c1ccc(Br)o1,-4,96*
COc1ccc(CC(=O)N2CCc3c(c(C(=O)NCc4ccccc4)nn3C)C2)cc1,-7,61*
COc1ccc(C2Oc3ccccc3C3CC(c4cccs4)=NN32)cc1O (centres undefined),10,52*
COc1cccc(OC)c1OCC(O)CN1CCN(c2cc(Cl)ccc2C)CC1 (centres undefined),1,64*
Cc1ccc(F)cc1S(=O)(=O)N1CCN(C(C)c2ccccc2)CC1 (centres undefined),-4,-30
Cc1ccc(C(=O)N2CCCCC2CCN(C)C)s1 (centres undefined),-2,-1
COc1ccc(CN2CCc3nc(N4CCN(c5ccccc5F)CC4)ncc3C2)cc1,-1,10
COc1ccc(-c2csc3c(=O)n(Cc4ccccc4)cnc23)cc1OC,-1,0
CC(C)(C)N=C1Nc2ccccc2NC12CCCN(C(=O)c1cccc(F)c1)C2 (centres undefined),4,15
Cc1ccc(C2C3=C(CCCC3=O)N=C3c4ccccc4C(=O)C32)cc1 (centres undefined),4,59*
Cc1ccnc(N2CCCC(C(=O)NCc3ccccc3)C2)n1 (centres undefined),-3,-7
Cc1ccc(CNS(=O)(=O)c2cc(Br)cc3c2N(C(=O)C2CC2)CC3)o1,0,6
COc1cc(C2C(C(=O)O)c3ccccc3C(=O)N2C)cc(Br)c1O (centres undefined),0,0
CCCC(=O)Nc1cnc(-c2cccc(Cl)c2)nc1,-6,-8
COc1cc(-c2nc(-c3ccccc3)c(-c3ccc(O)cc3)[nH]2)cc(OC)c1O,-1,88*
O=C1N=C(N2CCCCC2)S/C1=C\c1cccs1,-7,-1
SMILES,Pf apPOL inh,mHTT CaM bind
Cc1ccc(NCCNS(=O)(=O)c2ccc(OC(F)(F)F)cc2)nn1,-11,-18
CCC(=O)N1c2ccccc2N(S(=O)(=O)c2ccc(C)cc2)C1c1ccc(N(C)C)cc1 (centres undefined),4,53*
N#CC1=C(N)Oc2n[nH]c(-c3ccc(Cl)cc3)c2C1c1ccc(F)cc1 (centres undefined),0,17
C=CCn1c(N=Cc2ccc(N(C)C)cc2)nc2ccccc21,3,71*
COc1ccc(N2C=C(C#N)S(=O)(=O)c3c(F)cccc32)c(C)c1,0,-8
O=[N+]([O-])c1cc(CN2CCCC2)c2cccnc2c1O,0,100*
COc1cc(OC)c(OC)cc1CNCc1cc(OC)c(OC)c(OC)c1,1,3
Cc1noc(C2CN(C(=O)C3CCC3)CC23CCOCC3)n1 (centres undefined),-8,-11
COc1ccc(C2C(C#N)=C(N)Oc3c2oc(CO)cc3=O)cc1OC (centres undefined),3,-5
COc1ccc(C2CC(=O)C3=C(C2)NC(C)=C(C#N)C3c2ccccc2Cl)cc1 (centres undefined),-10,-31
COc1ccc(C2CC(c3ccccc3)Nc3nnnn32)cc1 (centres undefined),2,-1
Cc1ccc(Cn2c(=O)cc(C(=O)N3CCC4(CC3)OCCO4)c3ccccc32)cc1,1,59*
COc1ccccc1NCC(O)Cn1ccc2ccccc21 (centres undefined),-3,46
CC(=O)Nc1ccc(-c2nc3ccc(NC(C)=O)cc3[nH]2)cc1,81*,1
COc1ccc(/C=c2\sc3nc(-c4ccccc4Br)nn3c2=O)c(OC)c1,-5,6
O=C(CN1C(=O)/C(=C/c2cccc(Cl)c2)Sc2ccccc21)NCCN1CCCCCC1,-1,54*
Fc1cccc(OCc2noc(-c3cccc(Cl)c3)n2)c1,-2,-60
Cc1ccc(-c2nnn(CC(=O)Nc3ccccc3Cl)n2)cc1,-6,-5
O=C(Cn1cnc2sc3c(c2c1=O)CCC3)Nc1ccc([N+](=O)[O-])cc1,-6,9
O=C(NCc1ccccn1)c1ccc2c(c1)NC(=O)C(N1CCCC1)S2 (centres undefined),-11,58*
CCCNC(=O)c1ccc2c(c1)ncn2-c1cccc(C)c1,0,4
COc1ccc(N=C2C(=O)N3c4c(cc(C)cc42)C(C)=CC3(C)C)cc1,2,72*
N/C(=N\OC(=O)Oc1ccccc1)c1ccncc1,-9,i
Cc1cccc(OCC(=O)Nc2ccc(Nc3ccccc3)cc2)c1,1,74*
